# Measured values reported in PubChem BioAssay (NCI).
# About 83,000 compounds went through this panel and 20% of them were active in at least one assay; those are over-represented in the sample as a whole.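 Step 1: grow cells in 96-well plates. Step 2: add test compound at a single concentration. Step 3: incubate 48 h. Step 4: record percent growth.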 A number with no mark means an inactive call. Active and inactive are the calls of the source. How the source made its calls: active means growth percent below 10; inactive means the rest.
# How the values were obtained:
# Assay in all cases: NCI-60 one-dose screen, 48 h (100 = growth as untreated, 0 = no growth, -100 = all killed)
# Settings in all cases: 10 µM unless noted
# [1] = system: RPMI-8226 leukemia
# [2] = system: OVCAR-8 ovarian
# [3] = system: OVCAR-5 ovarian
# [4] = system: OVCAR-4 ovarian
# [5] = system: SK-OV-3 ovarian
# [6] = system: IGROV1 ovarian
# [7] = system: OVCAR-3 ovarian
# [8] = system: HS 578T breast
# [9] = system: NCI/ADR-RES ovarian
# [10] = system: T-47D breast
# [11] = system: BT-549 breast
# [12] = system: MDA-MB-435 melanoma
# [13] = system: SW-620 colon
# [14] = system: MCF7 breast
# [15] = system: HCT-116 colon
# [16] = system: HCC-2998 colon
# [17] = system: KM12 colon
SMILES,growth [1],growth [2],growth [3],growth [4],growth [5],growth [6],growth [7],growth [8],growth [9],growth [10],growth [11],growth [12],growth [13],growth [14],growth [15],growth [16],growth [17]
COc1cc(Cn2ncc3ccc(NC(=O)c4cc5ccccc5oc4=N)cc32)cc(OC)c1OC,51.7%,86.8%,58.3%,86.6%,79.4%,46%,38.8%,90%,50%,39.6%,43.6%,-16.1% (active),43.5%,25%,26.6%,85%,32.5%
CC1=C([Se]CC(OC(=O)[C@@H](CO)NC(=O)OC(C)(C)C)C(=O)NC(C)(C)C)C(=O)c2ccccc2C1=O (stereo partly specified),-33.7% (active),-84.9% (active),-100% (active),-100% (active),-100% (active),-100% (active),-100% (active),-37.1% (active),-94.7% (active),-54.1% (active),-100% (active),-82.4% (active),-85.9% (active),-72.6% (active),-100% (active),-89.9% (active),-77.7% (active)
CN(C)CCNc1nc2ccccc2c2c1c1c(n2Cc2ccccc2)-c2ccccc2C1=O,-72.7% (active),-53% (active),-74.7% (active),-93.6% (active),-92.5% (active),-72.9% (active),-79.2% (active),-90.4% (active),-72.6% (active),-41.2% (active),-86.8% (active),-65.1% (active),-92.8% (active),-93.2% (active),-78.2% (active),-91.3% (active),-74.6% (active)
NC(=O)c1ccc[n+](Cc2ccc(Cl)cc2Cl)c1,93%,99.5%,96.9%,109%,97.2%,105%,109%,99.4%,111%,85.3%,76%,107%,103%,95.7%,80%,93.3%,101%
O=[N+]([O-])c1ccc(-c2cc(-c3ccc(Nc4nc(Nc5ccc(Cl)cc5)nc(Nc5ccc(Cl)cc5)n4)cc3)no2)cc1,34.7%,99%,70.7%,31.4%,107%,92%,241%,99.9%,75.3%,97.2%,103%,103%,96.6%,83.1%,83.7%,78.2%,105%
CCN1C(=O)N(CC)C2Nn3c(s/c(=C\c4cccc([N+](=O)[O-])c4)c3=O)=NC21 (stereo unspecified),64.8%,44.7%,45.4%,59.6%,51.7%,53.1%,9.24% (active),41.3%,16.1%,59.5%,58.5%,-36.8% (active),36.4%,35%,23.6%,87.7%,26.7%
N=C(N)c1ccc(-c2ccc(-c3cncc4ccccc34)s2)s1,-33.5% (active),-67.9% (active),-69.3% (active),-90.4% (active),64.4%,-75.1% (active),-85.5% (active),-49.6% (active),-53% (active),-58.3% (active),36.9%,-91.2% (active),-68.4% (active),-68.7% (active),-84.4% (active),-78.3% (active),-78.8% (active)
CCOC(=O)c1c(/C=C/C(=O)O)nc2ccccc2c1/C=C/c1ccccc1,10.9%,31.2%,57.4%,60.5%,93.6%,52.1%,13.3%,18.7%,32.7%,36.4%,19.1%,21.6%,30.1%,30.2%,22.4%,35.1%,19.7%
